Test results taken from PMC4336329 (PLoS ONE, 2015).
The campaign covered roughly 310,000 compounds. About 14,000 (4.5%) showed an effect of 50% or more. Effects have a minus sign here. This excerpt belongs to a sample that is enriched for strong results.

These compounds were tested against human ether-à-go-go-related gene (hERG) potassium channel (human, UniProt Q12809) (assay: primary screen, population patch clamp on CHO cells stably expressing hERG; higher = less effect of the substance).
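Further: peak tail current of the secondary pulse compared with the same well before compound.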

Sequence of human ether-à-go-go-related gene (hERG) potassium channel (Q12809 whole entry, looked up): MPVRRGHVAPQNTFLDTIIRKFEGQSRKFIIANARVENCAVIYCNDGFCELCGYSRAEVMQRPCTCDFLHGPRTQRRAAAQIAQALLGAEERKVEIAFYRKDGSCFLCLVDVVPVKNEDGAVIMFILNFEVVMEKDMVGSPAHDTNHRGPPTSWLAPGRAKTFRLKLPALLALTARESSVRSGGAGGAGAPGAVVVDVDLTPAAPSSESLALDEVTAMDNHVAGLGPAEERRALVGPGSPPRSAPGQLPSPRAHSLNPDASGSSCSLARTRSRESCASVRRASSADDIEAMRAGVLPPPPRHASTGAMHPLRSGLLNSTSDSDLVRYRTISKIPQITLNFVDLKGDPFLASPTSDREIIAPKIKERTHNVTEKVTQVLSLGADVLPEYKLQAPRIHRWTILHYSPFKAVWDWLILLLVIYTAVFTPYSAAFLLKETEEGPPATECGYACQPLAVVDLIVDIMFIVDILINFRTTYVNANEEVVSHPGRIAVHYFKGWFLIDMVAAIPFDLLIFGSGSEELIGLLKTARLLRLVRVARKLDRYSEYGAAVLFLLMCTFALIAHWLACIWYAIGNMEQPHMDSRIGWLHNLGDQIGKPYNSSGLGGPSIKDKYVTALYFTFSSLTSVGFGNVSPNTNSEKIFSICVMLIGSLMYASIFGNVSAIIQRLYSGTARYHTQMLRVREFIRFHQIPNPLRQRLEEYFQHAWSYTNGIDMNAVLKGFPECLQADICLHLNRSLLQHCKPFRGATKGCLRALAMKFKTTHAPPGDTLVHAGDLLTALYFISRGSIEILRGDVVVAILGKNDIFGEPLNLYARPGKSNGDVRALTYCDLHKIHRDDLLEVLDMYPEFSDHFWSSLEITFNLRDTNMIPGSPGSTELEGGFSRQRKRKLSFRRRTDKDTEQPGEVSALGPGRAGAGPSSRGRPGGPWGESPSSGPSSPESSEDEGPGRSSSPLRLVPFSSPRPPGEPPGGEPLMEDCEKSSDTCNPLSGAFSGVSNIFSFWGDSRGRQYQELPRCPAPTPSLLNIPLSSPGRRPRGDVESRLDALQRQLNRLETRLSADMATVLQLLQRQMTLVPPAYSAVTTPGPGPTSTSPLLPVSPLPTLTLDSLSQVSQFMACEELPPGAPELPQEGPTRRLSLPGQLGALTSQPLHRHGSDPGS

Going from `CN1CCN(c2c(F)cc([N+](=O)[O-])c(N)c2Br)CC1` to `O=C(N/N=C/c1cc([N+](=O)[O-])ccc1O)c1cccc(N2CCCC2=O)c1`, the “hERG current change (%, negative = inhibition) at 10uM” value rises from -45.3% to 3.22%.

Going from `OCCCc1cn(-c2ccccc2)c2ccccc12` to `O=c1[nH]c2ccccc2nc1CCc1ccccc1`, the “hERG current change (%, negative = inhibition) at 10uM” value rises from 7.41% to 35.5%.

Compared with `Cc1cc(C(=O)NNC(=O)c2ccc(C)s2)c(C)o1`, `Cc1ccc(C(=O)NCC(=O)OCC(=O)c2ccccc2)s1` is lower in “hERG current change (%, negative = inhibition) at 10uM” value: 3.91% for the first, -12.6% for the second.

Compared with `COc1ccc(N(C2CSC2)S(=O)(=O)c2ccccc2)cc1`, `COc1ccc(CCNS(=O)(=O)c2ccc(Br)s2)cc1` is lower in “hERG current change (%, negative = inhibition) at 10uM” value: 8.52% for the first, -5.73% for the second.

First: CCc1nc(SCC(=O)Nc2nnc(CC)s2)c2c(=O)n(C)c(=O)n(C)c2n1
Second: CC1(C)CC(=O)C2=C(C1)N(CCN1CCOCC1)C1=C(C(=O)CC(C)(C)C1)C2c1ccc(Cl)cc1
The “hERG current change (%, negative = inhibition) at 10uM” value of the first is higher: 4.23% for the first, -34.1% for the second.

First: O=C(Cn1nc(-c2ccccc2F)ccc1=O)NCc1ccc2c(c1)OCO2
Second: O=c1cc(CO)oc(C(Nc2ccccn2)c2ccc(F)cc2)c1O (stereo not shown)
The “hERG current change (%, negative = inhibition) at 10uM” value of the first is lower: -36.9% for the first, 9.87% for the second.

Compared with `CCN1C(=O)[C@H]2[C@@H](c3ccc(C)cc3)N3C(=O)N(c4ccc(C(F)(F)F)cc4)C(=O)[C@@]3(Cc3ccccc3)[C@H]2C1=O`, `O=c1c2ccccc2nc(-c2ccc(-c3ccccc3)cc2)n1-c1ccncc1` is lower in “hERG current change (%, negative = inhibition) at 10uM” value: 16.3% for the first, -42.9% for the second.

Compared with `CC(OC(=O)CCC(=O)c1ccccc1)C(=O)Nc1ccc(F)cc1` (stereo not shown), `CC(OC(=O)CCCC(=O)Nc1ccc(F)cc1)C(=O)c1ccccc1` (stereo not shown) is higher in “hERG current change (%, negative = inhibition) at 10uM” value: -284% for the first, -5.79% for the second.

Going from `CC(=O)Nc1ccc(NC(=O)C(C)OC(=O)CCC(=O)c2ccc(F)cc2)cc1` (stereo not shown) to `Cc1cccc(C(=O)NNS(=O)(=O)c2ccc(F)cc2)c1`, the “hERG current change (%, negative = inhibition) at 10uM” value rises from -7.13% to 8.24%.

Going from `COc1ccc(/C=N\NC(=O)COc2ccccc2Cl)cc1Cn1nc(C)cc1C` to `COc1ccc(CC(=O)Nc2c(C(N)=O)oc3ccccc23)cc1OC`, the “hERG current change (%, negative = inhibition) at 10uM” value rises from 8.15% to 11.4%.

First: CC1(C)CC(=O)C2=C(C1)N(CCN1CCOCC1)C1=C(C(=O)CC(C)(C)C1)C2c1cccc(F)c1
Second: CC1(C)CC(=O)C2=C(C1)N(CCN1CCOCC1)C1=C(C(=O)CC(C)(C)C1)C2c1cccc(Cl)c1
The “hERG current change (%, negative = inhibition) at 10uM” value of the first is higher: -33.5% for the first, -54% for the second.

Going from `CC(CCc1ccccc1)OS(N)(=O)=O` (stereo not shown) to `CC(OC(=O)CCc1nc2ccccc2[nH]c1=O)c1ccccc1` (stereo not shown), the “hERG current change (%, negative = inhibition) at 10uM” value falls from 8.74% to -5.1%.

Going from `COc1ccc(S(=O)(=O)N2CCOCC2)cc1NC(=O)COc1ccccc1` to `O=C(Nc1ccccc1N1CCCCC1)c1ccc(Cl)cc1`, the “hERG current change (%, negative = inhibition) at 10uM” value rises from -40.5% to 12.6%.

First: Cc1ccc(SC/C(O)=C(\C#N)c2nc3ccccc3s2)cc1
Second: O=C(c1ccc2oc(CCc3ccccc3)nc2c1)N1CCC(O)CC1
The “hERG current change (%, negative = inhibition) at 10uM” value of the first is higher: 29.9% for the first, 14.9% for the second.

Going from `Cc1ccc(C(=O)NCC(=O)OCC(=O)Nc2ccc(Cl)cc2C(F)(F)F)cc1C` to `Cc1cccc(NC(=O)C2CCN(C(=O)c3ccc(Cl)cc3)CC2)n1`, the “hERG current change (%, negative = inhibition) at 10uM” value falls from -4.47% to -51.5%.

Compared with `N#Cc1ccsc1NC(=O)C1CCN(C(=O)c2ccc(F)cc2)CC1`, `N#Cc1ccsc1NC(=O)C1CCN(C(=O)c2ccc(Cl)cc2)CC1` is lower in “hERG current change (%, negative = inhibition) at 10uM” value: -45.7% for the first, -73.2% for the second.

Going from `O=C(Nc1ccccc1N1CCCC1)C1CCN(C(=O)c2ccc(Cl)cc2)CC1` to `O=C(Nc1ccccc1N1CCCCC1)C1CCN(C(=O)c2ccc(Cl)cc2)CC1`, the “hERG current change (%, negative = inhibition) at 10uM” value falls from -59.8% to -69.9%.

Compared with `O=C(Nc1ccccc1N1CCCC1)C1CCN(C(=O)c2ccc(F)cc2)CC1`, `Cc1ccccc1C(=O)N1CCC(C(=O)Nc2ccccc2N2CCCC2)CC1` is higher in “hERG current change (%, negative = inhibition) at 10uM” value: -27.8% for the first, -0.721% for the second.

Going from `O=C(NC1CC1)C1CCN(C(=O)c2ccc(Cl)cc2)CC1` to `O=C(NC1CCCCC1)C1CCN(C(=O)c2ccc(Cl)cc2)CC1`, the “hERG current change (%, negative = inhibition) at 10uM” value falls from 19.8% to -6.16%.

First: O=C(C1CCCCC1)N1CCCc2ccccc21
Second: Cc1ccccc1C(=O)N1CCC(C(=O)N2CCCc3ccccc32)CC1
The “hERG current change (%, negative = inhibition) at 10uM” value of the first is lower: -5.03% for the first, -1.08% for the second.

Compared with `Cc1cccc(NC(=O)C2CCN(C(=O)c3ccccc3C)CC2)n1`, `Cc1cccc(NC(=O)C2CCN(C(=O)c3ccc(F)cc3)CC2)n1` is higher in “hERG current change (%, negative = inhibition) at 10uM” value: -17.6% for the first, -0.274% for the second.

In the case of `O=C(c1ccc(Cl)cc1)N1CCC(C(=O)N2CCCc3ccccc32)CC1`, the “hERG current change (%, negative = inhibition) at 10uM” value is reported as -76.4%.
